# Measurements from PubChem BioAssay (NCATS).
# Where “and” joins values, the source holds several entries; their conditions need not be identical. Equal values may be shown once. Values without a mark were called inactive. Results filed as inconclusive are left out. A call without a number means that no potency is given here. Calls of active or inactive are those of the source. Unless noted, calls follow the shape of the dose curve; as a rule, active = well fitted curve in the direction sought with a large enough effect; inconclusive = small, poorly fitted or top-dose-only effect, or another doubt; inactive = no such curve, though single readings can be large; an effect the other way counts as inactive or inconclusive.
# Columns and labels:
# [1] = Cell Viability - Mesenchymal (AID 546);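 also: cells exposed to compound for 40 hours before reading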
# How it was run: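 CellTiter-Glo luminescence (intracellular ATP, 20 min room temperature) after 40 hr compound exposure at 37 °C of 1000 glomerulus-derived human kidney mesenchymal cells/well; AC50 values obtained by fitting qHTS concentration-response data to the Hill equation.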
# [2] = Cellular Toxicity (caspase-3) HUV-EC-C (AID 656)
# How it was run: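 Concentration-dependent caspase 3/7 induction was assessed in HUV-EC-C cells exposed for 16 hours. Data scaled between DMSO and tamoxifen (100 uM) controls.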
# [3] = Cellular Toxicity (caspase-3) SHSY5Y (AID 657);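 also: cells exposed to compound for 16 hours at 37 °C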
# How it was run: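 Readout: caspase-cleaved peptide-aminoluciferin substrate driving luciferase light in SH-SY5Y neuroblastoma cells after 16 h treatment. Response normalized to DMSO and 10 uM staurosporine controls.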
# [4] = Cellular Toxicity (caspase-3) Mesangial (AID 660);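 also: combined caspase 3 and 7 activity read by Caspase-Glo luminescence; cells exposed to compound for 16 h before the caspase read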
# How it was run: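 Seed cells derived from normal human renal glomeruli, incubate 5 h, add compounds across concentrations and incubate 16 h at 37 °C. Caspase 3/7 activation is then quantified by luciferase light, with AC50 derived by Hill modeling.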
# [5] = Cellular Toxicity (caspase-3) H-4-II-E (AID 663); details: Potency: caspase-3 activation;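 also: cells exposed to compound for 16 hr before readout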
# How it was run: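 Caspase 3/7 activation measured by luminescent aminoluciferin substrate cleavage after 16 hr compound treatment of H-4-II-E cells in complete medium. Increase normalized between DMSO (basal) and 100 uM tamoxifen (100%); Hill-equation AC50 from concentration-response.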
# [6] = molecular target: Cytochrome P450 3A4 (Homo sapiens) (UniProt P08684); assay: qHTS Assay for Inhibitors and Substrates of Cytochrome P450 3A4 (AID 884); also: nearly all actives have a fitted effect of over 50% in size; also: potency is read from the fitted curve at half-maximal effect
# How it was run: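 Luminescent readout of luciferin produced by CYP3A4 (20 nM) dealkylation of Luciferin-PPXE, 25 uM (its KM). NADPH-driven reaction ran 60 min at RT after 10 min compound preincubation; data scaled to 57 uM ketoconazole as 100% inhibition.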
# [7] = MultiTox-Fluor Cytotoxicity Assay - LYMP1-001 - Live Cells (AID 947)
# [8] = MultiTox-Fluor Cytotoxicity Assay - LYMP1-002 - Live Cells (AID 955)
# How it was run: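 Cells were seeded at 2500 per well and incubated 5 hr. Compounds were then added for 16 hr at 37 C, followed by MultiTox-Fluor reagent for 60 min at room temperature and fluorescence reading of viable-cell protease signal.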
# [9] = Cell Viability - LYMP2-023 (AID 975); also: nearly all actives have a fitted effect of over 55% in size; also: potency is read from the fitted curve at half-maximal effect
# How it was run: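 Steps: seed 2500 human lymphoblastoid cells per well, incubate 5 hr at 37 C, add compound for 24 hr at 37 C, add CellTiter-Glo, hold 30 min at room temperature, read luminescence. AC50 derived by Hill modelling.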
# [10] = Cell Viability - LYMP2-002 (AID 977);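 also: compound exposure lasted 24 h at 37 °C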
# How it was run: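 Human lymphoblastoid cells (2500/well) in complete medium were preincubated 5 hr at 37 C, then exposed to compounds for 24 hr at 37 C. Intracellular ATP was read by CellTiter-Glo luminescence; AC50 came from Hill-equation concentration-response fits.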
# [11] = qHTS assay for small molecule disruptors of the mitochondrial membrane potential - 1 hr assay (AID 651754; calls by dose curve; also: nearly all actives have a fitted effect of over 35% in size; also: potency is read from the fitted curve at half-maximal effect)
# How it was run: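 Loss of mitochondrial potential shifts the cationic dye from red mitochondrial aggregates to green cytoplasmic monomers. Cells (HepG2) are treated with compound for 1 hr before a 30 min dye incubation at 37C.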
# [12] = qHTS assay for small molecule disruptors of the mitochondrial membrane potential - 5 hr assay (AID 651755; calls by dose curve; also: nearly all actives have a fitted effect of over 40% in size; also: potency is read from the fitted curve at half-maximal effect)
# How it was run: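 Membrane-potential dye readout: red aggregate (540 ex/590 em) versus green monomer (490 ex/535 em) fluorescence after 30 min dye loading, following 5 hr compound exposure at 37C of overnight-plated HepG2 cells.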
# [13] = molecular target: Nuclear receptor ROR-gamma (Homo sapiens) (UniProt P51449); assay: qHTS assay for small molecule antagonists of the retinoid-related orphan receptor gamma (ROR-gamma) signaling pathway (AID 651802); also: nearly all actives have a fitted effect of over 60% in size; also: potency is read from the fitted curve at half-maximal effect
# How it was run: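 Steps: cells dispensed; compound or DMSO transferred by pin tool; doxycycline added to induce the ROR response element-driven luciferase; plates held 16hr at 37C; ONE-Glo added and luminescence measured.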
# [14] = molecular target: Nuclear receptor subfamily 1 group I member 2 (Rattus norvegicus) (UniProt Q9R1A7); assay: qHTS assay for small molecule activators of the rat pregnane X receptor (rPXR) signaling pathway (AID 651751; call rule not given here); details: rPXR reporter cells, luciferase (One-Glo), 24 h
# [15] = Cell Viability - LYMP2-017 (AID 972); also: nearly all actives have a fitted effect of over 55% in size; also: potency is read from the fitted curve at half-maximal effect
# How it was run: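 Cytotoxicity is scored as a concentration-dependent drop in cellular ATP in a human lymphoblastoid line after 24 hr treatment at 37 C. Values are AC50s from Hill-equation modelling.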
# [16] = molecular target: Tumor necrosis factor (Homo sapiens) (UniProt P01375); assay: qHTS assay to identify small molecules that stimulate Tumor Necrosis Factor-alpha (TNF-alpha) secretion (AID 651757; active = well fitted curve in the direction sought with a large enough effect in the signal ratio; the % refers to the signal ratio)
# How it was run: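 Human monocytic THP-1 cells are plated, treated with compound and held at 37 C for 17 hrs. Labeled anti-TNF-alpha antibody mixture is then added; after 3 hr at room temperature, TR-FRET signal reports secreted TNF-alpha.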
# [17] = qHTS assay for environmental chemicals that activate the Aryl hydrocarbon Receptor (AhR) signaling pathway (AID 651777); details: 1A2-DRE human hepatoma cells, luciferase, 24 h; activation: active compounds read high; also: nearly all actives have a fitted effect of over 15% in size; also: potency is read from the fitted curve at half-maximal effect
# How it was run: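 Induction of CYP1A2 transcription through AhR is detected by luciferase in 1A2-DRE hepatoma cells. Compounds or DMSO act for 24 hr at 37 C before a 30 min One-Glo step at room temperature.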
# [18] = Cell Viability - SH-SY5Y (AID 544); details: SH-SY5Y neuroblastoma cell viability; viability change, negative = cytotoxic: at 92.2 µM (top of the series);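 also: cells exposed to compound for 40 hours; nearly all actives have a fitted effect of over 55% in size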; also: potency is read from the fitted curve at half-maximal effect
# How it was run: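 Cells were plated at 1500 per well and allowed 5 hr at 37 °C. Compounds were added across a concentration range and incubated 40 hr at 37 °C. CellTiter-Glo was added for 20 min at room temperature before luminescence reading.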
# [19] = Cell Viability - LYMP1-002 - Assay at 16 hr (AID 948)
# How it was run: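 In this qHTS, lymphoblastoid LYMP1-002 cells (human) receive compounds for 16 hr at 37 C. Viability is taken from CellTiter-Glo ATP luminescence, and AC50 derives from standard Hill fits.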
# [20] = Cell Viability - LYMP2-005 (AID 967); also: potency is read from the fitted curve at half-maximal effect
# How it was run: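 Luciferase-based ATP quantitation served as the viability measure in human lymphoblastoid LYMP2-005 cells exposed to test compounds for 24 h at 37 C in complete culture medium. Potency (AC50) was obtained by fitting concentration-response curves with the Hill equation.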
# Sequence of Cytochrome P450 3A4 (Homo sapiens) (P08684 whole entry, looked up): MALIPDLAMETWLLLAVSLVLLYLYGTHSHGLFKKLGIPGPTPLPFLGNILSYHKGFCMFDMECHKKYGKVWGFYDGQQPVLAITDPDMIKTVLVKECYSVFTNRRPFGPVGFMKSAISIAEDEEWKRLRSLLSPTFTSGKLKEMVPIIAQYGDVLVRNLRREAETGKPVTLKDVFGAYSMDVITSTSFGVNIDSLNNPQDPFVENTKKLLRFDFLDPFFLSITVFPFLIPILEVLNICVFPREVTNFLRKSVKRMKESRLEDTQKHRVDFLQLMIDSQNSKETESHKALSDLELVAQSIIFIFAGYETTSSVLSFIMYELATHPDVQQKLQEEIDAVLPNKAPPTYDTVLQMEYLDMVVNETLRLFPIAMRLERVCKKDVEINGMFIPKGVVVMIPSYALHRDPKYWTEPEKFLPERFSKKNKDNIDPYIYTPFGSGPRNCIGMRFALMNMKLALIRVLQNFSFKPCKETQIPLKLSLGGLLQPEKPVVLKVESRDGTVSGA
# Sequence of Tumor necrosis factor (Homo sapiens) (P01375 whole entry, looked up): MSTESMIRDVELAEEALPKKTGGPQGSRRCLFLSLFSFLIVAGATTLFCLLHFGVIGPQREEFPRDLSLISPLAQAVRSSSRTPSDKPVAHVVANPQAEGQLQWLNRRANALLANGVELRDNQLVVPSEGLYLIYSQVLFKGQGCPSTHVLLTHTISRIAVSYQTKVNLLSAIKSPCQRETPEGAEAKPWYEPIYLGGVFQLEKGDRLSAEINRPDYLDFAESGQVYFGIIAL
# Sequence of Nuclear receptor subfamily 1 group I member 2 (Rattus norvegicus) (Q9R1A7 whole entry, looked up): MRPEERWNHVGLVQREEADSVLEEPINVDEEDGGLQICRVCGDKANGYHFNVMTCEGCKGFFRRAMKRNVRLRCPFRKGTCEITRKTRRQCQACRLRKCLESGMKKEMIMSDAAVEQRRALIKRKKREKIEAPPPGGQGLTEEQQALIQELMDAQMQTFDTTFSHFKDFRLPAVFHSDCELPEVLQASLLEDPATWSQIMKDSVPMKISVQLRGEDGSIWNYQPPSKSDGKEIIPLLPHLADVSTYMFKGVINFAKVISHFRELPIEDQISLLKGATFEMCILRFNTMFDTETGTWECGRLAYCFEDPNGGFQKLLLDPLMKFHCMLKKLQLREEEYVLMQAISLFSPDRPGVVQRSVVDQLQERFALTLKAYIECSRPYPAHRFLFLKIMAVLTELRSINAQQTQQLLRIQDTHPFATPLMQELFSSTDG
# Sequence of Nuclear receptor ROR-gamma (Homo sapiens) (P51449 whole entry, looked up): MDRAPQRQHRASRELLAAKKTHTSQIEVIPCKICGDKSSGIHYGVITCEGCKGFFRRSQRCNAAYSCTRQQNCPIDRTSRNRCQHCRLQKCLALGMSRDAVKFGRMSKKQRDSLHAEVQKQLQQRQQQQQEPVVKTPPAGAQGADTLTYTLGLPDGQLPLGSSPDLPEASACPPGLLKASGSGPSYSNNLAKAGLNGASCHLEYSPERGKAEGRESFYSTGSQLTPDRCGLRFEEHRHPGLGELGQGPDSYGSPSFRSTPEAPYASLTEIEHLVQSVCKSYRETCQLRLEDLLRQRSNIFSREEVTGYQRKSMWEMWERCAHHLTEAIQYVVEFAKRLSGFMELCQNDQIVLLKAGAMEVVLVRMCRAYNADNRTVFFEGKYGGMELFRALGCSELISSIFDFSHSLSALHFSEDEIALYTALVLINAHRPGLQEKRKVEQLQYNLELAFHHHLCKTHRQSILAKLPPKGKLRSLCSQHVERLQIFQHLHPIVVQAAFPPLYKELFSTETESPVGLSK
compound,measurement,setting,value
O=[N+]([O-])c1cccc(CCl)c1,Potency,[1],inactive
same,outcome,[2],inactive
same,outcome,[3],inactive
same,outcome,[4],inactive
same,Potency,[5],inactive
same,Potency,[6],inactive
same,outcome,[7],inactive
same,outcome,[8],inactive
same,Potency,[9],inactive
same,Potency,[10],inactive
same,Potency,[11],inactive
same,Potency,[12],inactive
same,Potency,[13],33.5 µM (active)
same,max response,[14],-4.81%
BrCC(Br)(Br)Br,Potency,[1],inactive
same,outcome,[3],inactive
same,Potency,[5],inactive
same,Potency,[6],inactive
same,outcome,[7],inactive
same,outcome,[8],inactive
same,Potency,[15],15.8 µM (active)
same,Potency,[9],20 µM (active)
same,Potency,[11],inactive
same,Potency,[12],inactive
same,outcome,[16],inactive
same,activation,[17],1.69%
same,max response,[14],-4.89%
c1ccc2c(c1)-c1cccc3c1c-2cc1ccccc13,Potency,[17],10 µM (active)
same,Potency,[13],inactive
N#C/C=C/C#N,Potency,[18],15.8 µM (active)
same,outcome,[2],inactive
same,outcome,[3],inactive
same,Potency,[5],inactive
same,Potency,[6],inactive
same,outcome,[7],inactive
same,outcome,[19],inactive
same,outcome,[8],inactive
same,Potency,[20],25.1 µM (active)
same,Potency,[15],31.6 µM (active)
same,Potency,[9],39.8 µM (active)
same,Potency,[11],inactive
same,Potency,[12],inactive
same,outcome,[16],inactive
same,activation,[17],5.04%
same,Potency,[13],23.7 µM (active)
same,max response,[14],-4.77%
Oc1cc(Cl)c(Cl)c(Cl)c1,Potency,[1],inactive
same,outcome,[3],inactive
same,outcome,[4],inactive
same,Potency,[5],inactive
same,outcome,[7],inactive
same,outcome,[19],inactive
same,outcome,[8],inactive
same,Potency,[20],inactive
same,Potency,[11],33.5 µM (active)
same,Potency,[12],37.6 µM (active)
same,outcome,[16],inactive
same,activation,[17],1.76%
same,Potency,[13],13.3 µM (active)
same,max response,[14],-2.97%
[C-]1=CC=CC1.[C-]1=CC=CC1.[Cl-].[Cl-].[Ti+4],"viability change, negative = cytotoxic",[18],-81.6% (active)
same,Potency,[1],inactive
same,outcome,[3],inactive
same,outcome,[4],inactive
same,Potency,[5],inactive
same,Potency,[6],inactive
same,outcome,[7],inactive
same,outcome,[16],inactive
same,activation,[17],0.145%
c1ccc2c(c1)ccc1cc3c(ccc4ccccc43)cc12,Potency,[17],2.82 µM (active)
same,Potency,[13],inactive
Nc1ccc(-c2ccc(N)c(Cl)c2)cc1Cl,Potency,[18],12.6 µM (active)
same,outcome,[2],inactive
same,outcome,[3],inactive
same,outcome,[4],inactive
same,Potency,[6],15.8 µM (active)
same,outcome,[7],inactive
same,outcome,[8],inactive
same,Potency,[20],inactive
same,Potency,[15],inactive
same,Potency,[9],inactive
same,Potency,[11],42.2 µM (active)
same,Potency,[12],37.6 µM (active)
same,Potency,[17],44.7 µM (active)
Oc1cc(Cl)c(Cl)c(Cl)c1Cl,Potency,[1],inactive
same,outcome,[2],inactive
same,outcome,[3],inactive
same,outcome,[4],inactive
same,Potency,[5],inactive
same,outcome,[7],inactive
same,outcome,[19],inactive
same,outcome,[8],inactive
same,Potency,[20],inactive
same,Potency,[9],inactive
same,Potency,[10],inactive
same,activation,[17],4.37%
same,Potency,[13],23.7 µM (active)
same,max response,[14],-6.73%
Clc1ccc(C(c2ccccc2Cl)C(Cl)(Cl)Cl)cc1 (configuration not stated),Potency,[1],inactive
same,outcome,[2],inactive
same,outcome,[4],inactive
same,Potency,[5],inactive
same,Potency,[6],inactive
same,outcome,[7],inactive
same,outcome,[19],inactive
same,outcome,[8],inactive
same,Potency,[20],inactive
same,Potency,[15],inactive
same,Potency,[9],inactive
same,Potency,[10],inactive
same,outcome,[16],inactive
same,activation,[17],-0.21% and -0.331%
